Screening data (PubChem BioAssay)
Cruzain noTriton = inhibitors of Trypanosoma cruzi cruzain without detergent. P25779. purified cruzain, Z-FR-AMC fluorescence, no detergent. Potency, µM, for inactives: max response, negative = inhibition, usual class: inhibitors. 200,000 tested, 2.3% active. AID 1476;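 also: plate controls were enzyme without inhibitor for no effect and buffer without enzyme for full effect; nearly all actives have a fitted effect of over 40% in size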
Target sequence (P25779 123-467 limits assumed): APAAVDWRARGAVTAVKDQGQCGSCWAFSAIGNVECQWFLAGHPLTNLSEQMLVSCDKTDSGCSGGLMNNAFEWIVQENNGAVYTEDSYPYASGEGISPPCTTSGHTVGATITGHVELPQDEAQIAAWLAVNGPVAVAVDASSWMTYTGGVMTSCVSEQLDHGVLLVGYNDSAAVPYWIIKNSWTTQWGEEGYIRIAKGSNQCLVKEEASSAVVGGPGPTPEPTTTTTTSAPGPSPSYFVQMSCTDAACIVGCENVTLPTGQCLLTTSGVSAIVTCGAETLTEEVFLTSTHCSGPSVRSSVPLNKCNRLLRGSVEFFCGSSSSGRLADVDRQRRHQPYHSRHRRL
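Detergent-free condition (0.00005% Triton X-100) in acetate buffer pH 5.5 with DTT. 1.5 nM enzyme and compound were pre-mixed 15 min, then 2 uM Z-FR-AMC substrate added; reaction progress from fluorescence change between first and third reads (60 s).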
Cruzain Triton = inhibitors of Trypanosoma cruzi cruzain with detergent | purified cruzain, Z-FR-AMC fluorescence, 0.01% Triton | Potency, µM, for inactives: max response, negative = inhibition, hits mostly inhibitors | 200,000 tested, 0.43% active | AID 1478;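 also: plate controls were neutral wells for no effect and buffer without enzyme for full effect; nearly all actives have a fitted effect of over 40% in size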
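Z-FR-AMC hydrolysis (2 uM substrate) by cruzain (1.5 nM) monitored kinetically at ex 360/em 450 nm after 15 min room-temperature compound exposure; 0.01% Triton X-100, pH 5.5, 5 mM DTT.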
Starred values were filed as active, the others as inactive; ? = inconclusive. An excerpt weighted towards active compounds, which were near 2.5% of everything screened. Calls follow the shape of the dose curve; as a rule, active = well fitted curve in the direction sought with a large enough effect; inconclusive = small, poorly fitted or top-dose-only effect, or another doubt; inactive = no such curve, though single readings can be large; an effect the other way counts as inactive or inconclusive. Potency is read from the fitted curve at half-maximal effect.

SMILES | Cruzain noTriton | Cruzain Triton
COc1cc(/C=N/NC(=O)COc2ccc(C)cc2)ccc1OC(=O)c1cccs1 | ? | -5%
COc1cccc(NC(=O)Cn2c(=O)n(Cc3ccc(C(=O)NCc4ccc5c(c4)OCO5)cc3)c(=O)c3ccccc32)c1 | 13µM* | -2%
Cc1ccc(C)c(NC(=O)Cn2c(-c3nonc3N)nc3ccccc32)c1 | 3% | -1%
COc1ccc(N2CCN(S(=O)(=O)CCNC(=O)Cc3ccc(Cl)cc3)CC2)cc1 | 3% | -1%
Cc1ccc(NC(=O)CCCN2C(=O)/C(=C/C=C/c3ccccc3)SC2=S)cc1 | 32µM* | -7%
COC(=O)c1c(NC(=O)CSc2ncnc3c2cnn3-c2ccccc2Cl)sc2c1CCCC2 | 3.2µM* | -6%
CCn1c(=O)c2c(nc3n2CCN3c2ccc(OC)cc2)n(C)c1=O | -5% | 0%
O=C(N/N=C/C=C/c1ccccc1)c1cc2c(ccc3ccccc32)o1 | 10µM* | ?
O=C(c1ccc2c(c1)OCO2)[C@@H]1[C@@H]2C(=O)N(C3CCCCC3)C(=O)[C@@H]2C2c3ccccc3C=CN21 (some centres not stated) | 20µM* | -2%
CCN(CC)c1ccc(NC(=O)/C=C/c2cc(Br)ccc2OC)cc1 | 25µM* | -4%
O=C(Nc1ccc(O)c(-c2nc3ccccc3o2)c1)c1ccco1 | -9% | -1%
CCSc1nnc(NC(=O)COc2cccc3ccccc23)s1 | 13µM* | -8%
Cc1ccc(C(=O)NCC(=O)OCC(=O)c2ccc(C)c([N+](=O)[O-])c2)cc1 | 13µM* | 16µM*
CN(C)Cc1c(O)ccc2c3c(c(=O)oc12)CCCCC3 | ? | 22µM*
COc1ccc(NC(=O)C2=C(C)Nc3nc(SCc4ccccc4C)nn3C2c2cc(OC)c(O)c(OC)c2)cc1 (configuration not stated) | 10µM* | -4%
O=C(CS(=O)(=O)c1cccc2nsnc12)NCc1ccccc1 | 7% | -2%
C=C(C)CSc1nc2sc3c(c2c(=O)n1-c1ccccc1)CCC(C)C3 (configuration not stated) | 15% | 3%
COc1cccc([C@@H]2Oc3ccc(OC)cc3C[C@H]2O)c1 | -4% | -1%
Cc1cccc(CCNC(=O)c2cc3c(s2)-c2c(C)cccc2OC3)c1 | -27% | ?
O=C(CN1C(=O)COc2ccccc21)NCCc1ccc(Cl)cc1 | 0% | 1%
COc1ccc(-c2ccc(-c3cc(=O)oc4cc(C)cc(C)c34)cc2)cc1 | ? | 0%
Cc1ccc(-n2c3nc(=O)[nH]c(=O)c-3cc3c(C)nn(-c4ccccc4)c32)cc1Cl | 8% | -2%
CC(=O)[C@]1(O)CC[C@@H]2[C@H]3C[C@@H](C)C4=CC(=O)CC[C@@]4(C)C3[C@@H](O)C[C@]21C (some centres not stated) | -4% | -2%
CN1CCc2nc(SCC(=O)Nc3cccc(F)c3)c(C#N)c(-c3cccs3)c2C1 | 20µM* | 0%
COc1ccc(Cl)cc1NC(=O)CSc1nnc2[nH]c(=O)cc(C)n12 | 19% | 0%
SMILES | Cruzain noTriton | Cruzain Triton
CCOC(=O)C1=NN(c2ccccc2)C2(S1)SC(C(C)=O)=C(C)N2c1ccccc1 (configuration not stated) | 10% | -3%
Cc1ccccc1NC(=O)N1CCc2c(sc3c2CCCC3)C1c1ccccc1 (configuration not stated) | ? | 0%
Cc1cc(C)c(Cn2c(C)c(CNCCCc3ccccc3)c(C(=O)O)c2C)c(C)c1 | 10% | -2%
c1ccc(-c2nnc(CSc3nc4ccccc4[nH]3)o2)cc1 | 13µM* | -25%
Cc1ccc(C)c(CN2C(=O)c3ccccc3S(=O)(=O)c3ccc(C(=O)OCC4CCCO4)cc32)c1 (configuration not stated) | -25% | -1%
COc1ccc(CCNC(=O)c2ccc3c(c2)N(Cc2ccc(C)cc2)CCS3)cc1OC | -2% | -4%
Cc1cccc(Nc2ncc3c(n2)CC(C)CC3=O)c1 (configuration not stated) | 2% | -7%
Cc1ccc2c(=O)cc(C(=O)Nc3c(C)n(C)n(-c4ccccc4)c3=O)oc2c1 | -12% | -3%
O=[N+]([O-])c1ccc(CCNc2cccc3ccccc23)c([N+](=O)[O-])c1 | 25µM* | -1%
COc1cc(NC(=O)CN2C(=O)NC(C)(c3ccc4ccccc4c3)C2=O)c(C)cc1[N+](=O)[O-] (configuration not stated) | 20µM* | -8%
C/C(=N\Nc1cccc2ccccc12)c1c(O)n(Cc2ccccc2)c(=O)[nH]c1=O | 10µM* | -5%
c1nc(N2CC2)c2cnn([C@@H]3CCCCO3)c2n1 | -2% | 0%
COc1ccc(/C=c2\s/c(=C/C(=O)c3ccc(C)cc3)[nH]c2=O)c(OC)c1 | 25µM* | -7%
CCOc1ccc(S(=O)(=O)N2CCCCC2)c2ccccc12 | -5% | -1%
CC(=O)N1c2ccc(S(=O)(=O)NCC3CCC(C(=O)Nc4cccc(F)c4)CC3)cc2CC1C (configuration not stated) | 12% | -2%
O=C(Nc1cccc(Cl)c1)Nc1nnc(CSCCOc2ccc(Cl)cc2)s1 | ? | -4%
CCn1c(CNC(=O)c2ccc(OC)cc2)nnc1SCC(=O)Nc1ccc(F)cc1 | 2% | 0%
Cc1cc(S(=O)(=O)Nc2ccc(-c3ccc(N4CCCCC4)nn3)cc2)c(C)cc1Cl | -7% | -1%
